Compounds with a hit are over-represented: about 10% of the library has one in this group of screens.
SW480 rerep = DNA re-replication induction in SW480 cells. AID 624297. 340,000 compounds, 1.8% hits. SW480 DNA re-replication, Hoechst DNA content imaging, 48 h. Potency, µM (series often up to 46.1 µM), actives largely listed as activators; also: nearly all actives have a fitted effect of over 55% in size
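Image-based DNA-content assay: after two days of treatment, nuclei were labelled with the DNA dye Hoechst and imaged, and hits were compounds raising the count of nuclei showing high fluorescence intensity.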
MCF10A rereplic = induces DNA re-replication in MCF 10a normal breast cells; MCF 10A DNA re-replication, Hoechst nuclear intensity, 48 h; Potency, µM (titrated, usually from 46.1 µM), most hits filed as activators; 350,000 compounds, 2.9% hits; AID 624296; also: nearly all actives have a fitted effect of over 50% in size
Gal4-VP16 FLuc = inhibits Gal4-VP16 luciferase reporter, ROR gamma counter-screen | 310,000 compounds, 3.5% hits | Potency, µM (highest dose often 53.6 µM), actives largely listed as inhibitors | Drosophila S2 Gal4-VP16 UAS-luciferase, luminescence, 20 h;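 also: Gal4-VP16 expression switched on by copper sulfate through the metallothionein promoter; nearly all actives have a fitted effect of over 50% in size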
KB-V1 cytotox = KB-V1 MDR subline cytotoxicity; KB-V1 MDR cells viability, CellTiter-Glo, 72 h; Potency, µM (highest dose often 46.1 µM), usual class: cytotoxic; 400,000 compounds, 3.4% hits; AID 1347076; also: nearly all actives have a fitted effect of over 60% in size
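qHTS viability screen in drug-selected KB-V1 MDR cells: 72 h compound treatment at 37 degrees C, ATP luminescence end point.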
RORg inh = inhibitors of mouse ROR gamma transcriptional activity | Drosophila S2 Gal4-RORgamma UAS-luciferase reporter, 20 h | Potency, µM (top dose mostly 53.6 µM), hits mostly inhibitors | 310,000 compounds, 5.4% hits | AID 2551; also: nearly all actives have a fitted effect of over 60% in size
Target sequence (P51450 whole entry, looked up, the tested form may be a part): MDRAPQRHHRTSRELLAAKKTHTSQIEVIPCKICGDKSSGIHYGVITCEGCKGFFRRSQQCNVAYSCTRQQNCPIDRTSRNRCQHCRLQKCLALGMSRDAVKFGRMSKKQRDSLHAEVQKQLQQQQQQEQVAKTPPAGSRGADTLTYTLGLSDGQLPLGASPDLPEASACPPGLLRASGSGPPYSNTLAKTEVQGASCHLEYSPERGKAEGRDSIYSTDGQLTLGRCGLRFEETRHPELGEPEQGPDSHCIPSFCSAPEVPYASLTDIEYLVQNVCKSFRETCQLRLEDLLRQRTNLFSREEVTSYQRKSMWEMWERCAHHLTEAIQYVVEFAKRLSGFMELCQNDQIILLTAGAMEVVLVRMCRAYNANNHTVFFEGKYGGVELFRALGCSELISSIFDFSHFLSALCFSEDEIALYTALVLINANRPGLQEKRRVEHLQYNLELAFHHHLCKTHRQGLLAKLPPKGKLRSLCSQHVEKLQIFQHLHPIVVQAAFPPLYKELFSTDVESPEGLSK
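A Gal4/UAS one-hybrid system in insect cells: metallothionein-promoter Gal4–ROR gamma fusion plus Photinus luciferase reporter. Copper sulfate 700 uM final, 20 hr ambient incubation, luminescent detection after 10 min with reagent.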
KB-3-1 tox = kills parental KB-3-1 adenocarcinoma cells; KB-3-1 viability, CellTiter-Glo ATP luminescence, 72 h; Potency, µM (top dose mostly 46.1 µM), most hits filed as cytotoxic; 400,000 compounds, 1.4% hits; AID 1347075; also: nearly all actives have a fitted effect of over 60% in size
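Luminescent ATP read-out (CellTiter-Glo) measures survival of drug-naive KB-3-1 cells after 72 h compound exposure at 37 °C. Titration series was screened from lowest to highest concentration, with DMSO vehicle plates as background controls.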
Hits are given with their value; - = inactive; ? = inconclusive; . = no result shown; [ ] = remark or other dose. Calls follow the shape of the dose curve; as a rule, active = well fitted curve in the direction sought with a large enough effect; inconclusive = small, poorly fitted or top-dose-only effect, or another doubt; inactive = no such curve, though single readings can be large; an effect the other way counts as inactive or inconclusive.

SMILES	SW480 rerep	MCF10A rereplic	Gal4-VP16 FLuc	KB-V1 cytotox	RORg inh	KB-3-1 tox
CC(NC(=O)COc1ccccc1)C(=O)N1CCN(c2ccc(F)cc2)CC1 (centres undefined)	-	-	.	18µM	.	-
OC(CN1CCCCC1)Cn1c2ccccc2c2ccccc21 (centres undefined)	-	-	-	-	-	-
COCCCn1c(=S)[nH]c2sc3c(c2c1=O)CCCS3	-	?	2.82µM	-	1µM	-
Cc1ccc(N=C2NC(=O)CC(C(=O)Nc3cc(C(F)(F)F)ccc3Cl)S2)cc1 (centres undefined)	.	.	.	-	.	-
Cc1cc(O)c(C(C)C)cc1NC(=O)Nc1ccc([N+](=O)[O-])cc1	-	-	.	-	.	-
Cc1cccc(C(=O)O/N=C(\N)c2ccccn2)c1	-	-	10µM	-	12.6µM	-
Cc1cc(C)cc(NC(=S)NCCc2ccc(S(N)(=O)=O)cc2)c1	-	-	?	-	10µM	-
O=C(Nc1nc2ccc(S(=O)(=O)N3CCCC3)cc2s1)c1ccccn1	-	-	?	-	2.8µM	-
COc1cc(/C=C/c2cc[n+](C)cc2)ccc1OCC(=O)Nc1ccccc1	18µM	-	-	?	-	-
CC(OC(=O)c1ccc(S(=O)(=O)N2CCCCC2)cc1)C(=O)NC1CCCCC1C (centres undefined)	-	-	-	-	-	-
O=c1c(-c2cccs2)nc2cncnc2n1-c1ccccc1	.	.	-	.	-	.
COC1=C(Nc2ccc(C)cc2)C(=O)c2ccccc2C1=O	?	?	-	18µM	-	-
CCn1c(=O)c2cc(C(=O)NCc3ccc(F)cc3Cl)sc2c2ccccc21	.	.	.	-	.	-
O=C(Cn1c2ccccc2c(=O)c2ccccc21)Nc1cccc(F)c1	18µM	12µM	-	-	-	-
CCC(C)NC(=O)C1=CC(c2ccc3c(c2)OCO3)=NS(=O)(=O)N1C (centres undefined)	.	.	.	-	.	-
Nc1c(C(=O)c2ccccc2)sc2nsc(SCCN3CCCC3)c12	?	21µM	-	?	?	?
C[C@H]1CN([C@@H](C)CO)C(=O)CCCn2cc(nn2)CO[C@@H]1CN(C)C(=O)Oc1ccccc1	.	.	.	-	.	-
CCN(CC)c1ccc(/C=N/n2nnnc2N)c(O)c1	?	?	?	?	-	16µM
CC(C)(C)C1CCC2(CC1)C(C#N)=C(SCC(=O)Nc1ccccc1)NC(=O)C2C#N (centres undefined)	?	9.2µM	?	-	-	?
Cc1ccc(C)c(NC(=S)Nc2cccnc2)c1	-	-	-	-	?	-
S=C(NCc1ccccc1)Nc1cccc(Cl)c1	-	-	12.6µM	-	5.62µM	-
CCCCOc1ccc(S(=O)(=O)NC(=O)C2(C)CCN2C(=O)Cc2cccs2)cc1 (centres undefined)	.	.	.	-	.	-
CC1CC(=S)Nc2ccccc2S1 (centres undefined)	-	-	4µM	-	?	-
N#Cc1nc(-c2ccco2)oc1N1CCc2ccccc2C1	-	?	-	8.2µM	-	-
Cc1cc(C)nc(NC(=O)c2ccc(COc3ccccc3Cl)cc2)c1	-	3.7µM	-	-	-	?
SMILES	SW480 rerep	MCF10A rereplic	Gal4-VP16 FLuc	KB-V1 cytotox	RORg inh	KB-3-1 tox
COC(=O)c1sccc1S(=O)(=O)N1CCN(c2cccc(C)c2)C(C)C1 (centres undefined)	.	.	.	-	.	-
O=C(Nc1cc(S(=O)(=O)N2CCOCC2)ccc1N1CCCCC1)c1ccc(Cl)cc1	-	-	.	-	.	-
COc1ccc(C(=O)Nc2ccc3nc(SCC(=O)N(C)c4ccccc4)sc3c2)cc1	.	.	.	?	.	-
CC1CCN(c2nc3c(c(=O)[nH]c(=O)n3C)n2CC(C)CSc2nnnn2-c2ccccc2)CC1 (centres undefined)	-	-	-	3.7µM	-	-
O=C(Nc1ccc2c(c1)CCC2)c1ccc(Br)o1	-[9.22 µM]	21µM	-	-	-	-
Cc1nc(-c2ccc(Cl)cc2)sc1CCNC(=O)c1ccc(C(F)(F)F)cc1	.	.	.	-	.	-
COc1ccc2cc3cc(C(=O)N4CCN(c5ccccc5F)CC4)oc3nc2c1	.	.	.	-	.	-
O=C(NCc1ccc(F)cc1)c1cc2c(=O)n3ccccc3nc2s1	.	.	.	-	.	-
O=C(Nc1ccn(Cc2ccccc2F)n1)c1ccc(COc2ccccc2Cl)cc1	-	?	-	2.6µM	?	?
Oc1ccccc1/C=N/Nc1cc(N2CCCC2)nc(N2CCCC2)n1	?	18µM	?	-	11µM	?
COc1ccc(OCc2nc3ccccc3n2C(C)c2ccccc2)cc1 (centres undefined)	.	.	.	-	.	-
O=S(=O)(Nc1ccc(F)cc1F)c1ccc(-n2cccn2)cc1	.	.	.	-	.	-
Cc1ccc(C2N(c3nccs3)C(=O)C3CCCN32)cc1 (centres undefined)	-	-	-	-	13µM	-
Cc1ccc(S(=O)(=O)Cc2cc(F)c([N+](=O)[O-])cc2[N+](=O)[O-])cc1	?	?	6.3µM	?	-	?
COc1cc(OC)c(NC(=O)Cn2cnc3c(nc4n3CCCCC4)c2=O)cc1Cl	.	.	.	-	.	-
Cc1cccc(-c2cnc(C(O)c3ccc(-c4ccccc4)cc3)[nH]2)c1 (centres undefined)	.	.	.	-	.	-
NC(=O)COC(=O)c1cccc(S(=O)(=O)N2CCN(c3ccccc3)CC2)c1	-	-	-	-	-	-
Cc1sc2nc(C3CC3)nc(N3CCN(C(=O)c4ccc(F)cc4)CC3)c2c1C	?	?	-	-	-	-
O=C(NCc1ccc(F)cc1)c1cc(C2CCCN(C(=O)C3CCCCC3)C2)on1 (centres undefined)	.	.	.	-	.	-
COc1cc(CCCN2C(=S)NC[C@@H]2CC2CCCCC2)cc(OC)c1OC	?	?	?	-	3.98µM	-
Cc1cc(N2CCOCC2)n2nc(-c3cccc(F)c3)cc2n1	-	?	-	?	-	-
COc1cc2ccc(=O)oc2cc1O	15µM	?	-	-	-	-
CCOc1ccc(NC(=S)N2CCCN(Cc3cccc(Cl)c3)C2)cc1	?	?	-	-	?	-
Cc1cc(S(=O)(=O)NCCc2csc(-c3cccc(F)c3)n2)ccc1F	.	.	.	-	.	?
COc1ccc(NC(=O)/C=C/c2ccccc2)cn1	-	-	?	-	?	-
Nc1c(C(=O)NC2CCCC2)c2nc3ccccc3nc2n1/N=C/c1ccco1	1.5µM	?	?	-	?	-
CN(C)Cc1ccccc1-c1cc(NCc2ccccc2)ncn1	.	.	-	.	?	.
CC(C)[C@H](NC(=O)c1ccccc1F)C(=O)OCCN1C(=O)c2ccccc2C1=O	-	-	.	15µM	.	-

Assay outcomes as filed in PubChem.
